Experimental data published in PubChem BioAssay (EPA / NIEHS).
Records with an inconclusive call do not appear. Activity calls are given as the source filed them. How the source made its calls: active means hit-call score of the fitted dose curve at least 0.9, where 1 is the maximum; inconclusive means response in the unintended direction; inactive means score below 0.9.

What was measured:
[1] = biological target: Tyrosine-protein phosphatase non-receptor type 13 (Homo sapiens) (UniProt Q12923); test: NVS_ENZ_hPTPN13: NovaScreen (NVS) Enzymatic Assay for human Protein Tyrosine Phosphatase Non-receptor Type 13 (PTPN13) (AID 2283205)
In short: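 Cell-free assay of recombinant human PTPN13 with a fluorescent substrate, product separated by electrophoretic mobility shift and read 0.5 h after dosing. Primary screen at 25 uM in duplicate, then concentration-response up to 50 uM. Loss of signal fitted against DMSO.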

[2] = biological target: human Raf-1 Proto-Oncogene, serine/threonine Kinase (RAF1), RAF1 (gene 5894) (UniProt P04049); test: NVS_ENZ_hRAF1: NovaScreen (NVS) Enzymatic Assay for human Raf-1 Proto-Oncogene, serine/threonine Kinase (RAF1) (AID 2283216)
In short: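 Cell-free recombinant kinase with specific fluorescent substrate, product separated by electrophoretic mobility shift; read 1 h after dosing. Primary screen at 25 uM in duplicate; hits then run in concentration-response up to 50 uM, fitted as loss of signal versus DMSO.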

[3] = biological target: human Sirtuin 2 (SIRT2), SIRT2 (gene 22933) (UniProt Q8IXJ6); test: NVS_ENZ_hSIRT2: NovaScreen (NVS) Enzymatic Assay for human Sirtuin 2 (SIRT2) (AID 2283217)
In short: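 Cell-free recombinant human SIRT2, fluorescent substrate with product separated by electrophoretic mobility shift, 1 hr. Screened in duplicate at 25 uM; hits rerun singly in concentration-response up to 50 uM, relative to DMSO.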

[4] = biological target: human Sirtuin 3 (SIRT3), SIRT3 (gene 23410) (UniProt Q9NTG7); test: NVS_ENZ_hSIRT3: NovaScreen (NVS) Enzymatic Assay for human Sirtuin 3 (SIRT3) (AID 2283222)
In short: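 Cell-free enzyme assay with recombinant protein and fluorescent substrate, product separated by electrophoretic mobility shift; read 1 hour after dosing. Screened in duplicate at 25 uM, then singleton concentration-response up to 50 uM; loss of signal versus DMSO.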

[5] = biological target: human Tropomyosin Receptor Kinase A (TRKA), NTRK1 (gene 4914) (UniProt P04629); test: NVS_ENZ_hTrkA: NovaScreen (NVS) Enzymatic Assay for human Tropomyosin Receptor Kinase A (TRKA) (AID 2283224)
In short: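 Recombinant human TrkA activity read after 1 h by fluorescence with electrophoretic mobility shift separating substrate and product. Primary screen in duplicate at 25 uM; actives were rerun in concentration-response up to 50 uM. Loss of signal versus DMSO.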

Sequence of human Tropomyosin Receptor Kinase A (TRKA), NTRK1 (gene 4914) (P04629 whole entry, looked up): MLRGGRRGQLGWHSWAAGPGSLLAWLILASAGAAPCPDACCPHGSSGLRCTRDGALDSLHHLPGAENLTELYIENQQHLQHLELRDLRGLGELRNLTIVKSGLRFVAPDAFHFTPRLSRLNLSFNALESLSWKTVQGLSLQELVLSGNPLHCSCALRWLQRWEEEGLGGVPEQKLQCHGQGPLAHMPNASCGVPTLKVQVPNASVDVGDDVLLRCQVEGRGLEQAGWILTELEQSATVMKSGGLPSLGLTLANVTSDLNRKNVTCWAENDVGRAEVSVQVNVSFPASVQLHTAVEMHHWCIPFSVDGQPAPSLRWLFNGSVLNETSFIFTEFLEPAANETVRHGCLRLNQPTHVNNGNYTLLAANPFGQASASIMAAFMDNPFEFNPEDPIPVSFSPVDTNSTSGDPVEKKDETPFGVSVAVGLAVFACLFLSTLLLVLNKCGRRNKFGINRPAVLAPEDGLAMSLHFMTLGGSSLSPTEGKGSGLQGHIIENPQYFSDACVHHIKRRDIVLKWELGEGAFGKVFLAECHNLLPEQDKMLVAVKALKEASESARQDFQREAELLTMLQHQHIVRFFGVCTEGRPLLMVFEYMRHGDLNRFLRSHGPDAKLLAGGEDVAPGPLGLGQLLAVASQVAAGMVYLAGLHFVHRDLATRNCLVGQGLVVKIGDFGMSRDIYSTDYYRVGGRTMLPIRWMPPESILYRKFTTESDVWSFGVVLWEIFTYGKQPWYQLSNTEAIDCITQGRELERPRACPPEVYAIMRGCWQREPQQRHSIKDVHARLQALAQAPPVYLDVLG
Sequence of Tyrosine-protein phosphatase non-receptor type 13 (Homo sapiens) (Q12923 whole entry, looked up): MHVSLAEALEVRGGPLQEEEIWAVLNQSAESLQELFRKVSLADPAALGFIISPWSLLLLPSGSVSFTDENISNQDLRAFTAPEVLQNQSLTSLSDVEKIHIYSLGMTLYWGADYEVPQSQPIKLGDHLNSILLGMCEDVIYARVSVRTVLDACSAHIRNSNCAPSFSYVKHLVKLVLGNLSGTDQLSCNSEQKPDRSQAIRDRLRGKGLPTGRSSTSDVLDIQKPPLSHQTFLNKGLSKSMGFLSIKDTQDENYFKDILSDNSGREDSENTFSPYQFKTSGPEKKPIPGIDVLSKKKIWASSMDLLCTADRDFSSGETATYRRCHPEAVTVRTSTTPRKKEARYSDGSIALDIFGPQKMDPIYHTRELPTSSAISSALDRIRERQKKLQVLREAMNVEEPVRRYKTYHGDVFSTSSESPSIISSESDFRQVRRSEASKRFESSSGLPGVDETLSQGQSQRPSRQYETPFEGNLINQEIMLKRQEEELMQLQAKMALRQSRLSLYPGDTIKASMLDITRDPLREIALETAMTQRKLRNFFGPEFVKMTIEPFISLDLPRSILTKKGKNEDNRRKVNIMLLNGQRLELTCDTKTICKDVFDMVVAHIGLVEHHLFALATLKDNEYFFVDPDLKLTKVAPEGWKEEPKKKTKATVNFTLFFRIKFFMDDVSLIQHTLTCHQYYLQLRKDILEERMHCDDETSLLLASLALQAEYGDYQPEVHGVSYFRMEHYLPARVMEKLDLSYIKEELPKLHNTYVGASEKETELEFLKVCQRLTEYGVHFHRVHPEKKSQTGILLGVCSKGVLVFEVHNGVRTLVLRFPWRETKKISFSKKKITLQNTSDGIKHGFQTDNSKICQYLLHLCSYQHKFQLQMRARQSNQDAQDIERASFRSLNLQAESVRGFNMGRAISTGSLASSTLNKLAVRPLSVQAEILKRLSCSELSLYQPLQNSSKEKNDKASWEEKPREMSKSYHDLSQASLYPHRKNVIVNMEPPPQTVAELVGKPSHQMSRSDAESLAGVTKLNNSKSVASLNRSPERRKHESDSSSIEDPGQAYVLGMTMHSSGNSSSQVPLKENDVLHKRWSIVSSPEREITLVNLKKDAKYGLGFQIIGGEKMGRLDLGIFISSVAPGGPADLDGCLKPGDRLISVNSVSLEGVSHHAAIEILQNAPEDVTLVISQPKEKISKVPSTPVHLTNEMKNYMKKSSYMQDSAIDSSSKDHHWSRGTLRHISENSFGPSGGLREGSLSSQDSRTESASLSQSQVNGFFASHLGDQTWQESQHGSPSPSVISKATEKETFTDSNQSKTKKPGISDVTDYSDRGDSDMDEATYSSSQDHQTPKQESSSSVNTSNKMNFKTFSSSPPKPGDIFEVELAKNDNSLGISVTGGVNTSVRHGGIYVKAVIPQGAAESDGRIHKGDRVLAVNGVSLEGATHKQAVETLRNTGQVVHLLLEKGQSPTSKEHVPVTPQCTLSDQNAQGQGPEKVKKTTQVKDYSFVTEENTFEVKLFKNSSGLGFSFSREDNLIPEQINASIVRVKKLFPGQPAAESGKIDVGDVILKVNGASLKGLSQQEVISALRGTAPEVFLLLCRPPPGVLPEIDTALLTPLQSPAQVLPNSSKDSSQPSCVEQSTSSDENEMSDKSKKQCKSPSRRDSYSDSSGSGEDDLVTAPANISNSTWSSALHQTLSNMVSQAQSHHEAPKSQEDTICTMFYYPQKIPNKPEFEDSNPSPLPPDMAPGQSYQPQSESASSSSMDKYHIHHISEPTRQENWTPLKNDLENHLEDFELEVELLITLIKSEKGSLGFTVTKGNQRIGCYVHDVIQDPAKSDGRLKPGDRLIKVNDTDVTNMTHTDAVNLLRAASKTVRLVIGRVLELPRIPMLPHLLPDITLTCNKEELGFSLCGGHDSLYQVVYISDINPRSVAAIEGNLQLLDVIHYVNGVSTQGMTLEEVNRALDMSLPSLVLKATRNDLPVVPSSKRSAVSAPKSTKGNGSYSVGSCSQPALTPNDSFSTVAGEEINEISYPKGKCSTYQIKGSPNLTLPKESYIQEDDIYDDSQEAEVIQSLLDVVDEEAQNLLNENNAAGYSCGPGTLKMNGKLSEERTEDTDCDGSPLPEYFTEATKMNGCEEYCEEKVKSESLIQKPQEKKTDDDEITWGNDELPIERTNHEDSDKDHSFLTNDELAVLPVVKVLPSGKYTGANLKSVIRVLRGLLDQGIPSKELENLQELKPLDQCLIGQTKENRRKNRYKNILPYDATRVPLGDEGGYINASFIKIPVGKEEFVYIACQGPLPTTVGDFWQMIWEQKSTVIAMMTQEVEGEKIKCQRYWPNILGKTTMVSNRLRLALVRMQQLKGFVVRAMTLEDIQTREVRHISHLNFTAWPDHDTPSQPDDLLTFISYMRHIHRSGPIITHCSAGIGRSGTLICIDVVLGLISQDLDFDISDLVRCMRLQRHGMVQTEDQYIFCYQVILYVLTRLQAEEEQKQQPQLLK
Sequence of human Raf-1 Proto-Oncogene, serine/threonine Kinase (RAF1), RAF1 (gene 5894) (P04049 whole entry, looked up): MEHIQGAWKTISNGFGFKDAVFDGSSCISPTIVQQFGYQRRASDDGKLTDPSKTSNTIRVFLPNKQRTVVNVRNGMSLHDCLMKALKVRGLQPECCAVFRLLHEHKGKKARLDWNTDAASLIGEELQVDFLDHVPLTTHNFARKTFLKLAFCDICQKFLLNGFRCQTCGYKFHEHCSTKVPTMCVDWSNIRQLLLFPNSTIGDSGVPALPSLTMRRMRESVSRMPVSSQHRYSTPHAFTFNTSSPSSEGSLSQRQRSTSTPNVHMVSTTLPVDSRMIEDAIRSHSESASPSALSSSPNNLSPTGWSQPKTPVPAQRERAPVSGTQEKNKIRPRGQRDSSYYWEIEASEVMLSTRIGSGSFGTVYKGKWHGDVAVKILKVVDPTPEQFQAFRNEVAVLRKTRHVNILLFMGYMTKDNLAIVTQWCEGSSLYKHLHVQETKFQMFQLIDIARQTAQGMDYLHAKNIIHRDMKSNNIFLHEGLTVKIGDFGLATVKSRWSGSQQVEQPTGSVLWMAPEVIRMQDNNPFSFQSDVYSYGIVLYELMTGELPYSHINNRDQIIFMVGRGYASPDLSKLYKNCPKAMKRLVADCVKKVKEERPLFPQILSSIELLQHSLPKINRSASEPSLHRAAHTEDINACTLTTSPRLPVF
Sequence of human Sirtuin 2 (SIRT2), SIRT2 (gene 22933) (Q8IXJ6 whole entry, looked up): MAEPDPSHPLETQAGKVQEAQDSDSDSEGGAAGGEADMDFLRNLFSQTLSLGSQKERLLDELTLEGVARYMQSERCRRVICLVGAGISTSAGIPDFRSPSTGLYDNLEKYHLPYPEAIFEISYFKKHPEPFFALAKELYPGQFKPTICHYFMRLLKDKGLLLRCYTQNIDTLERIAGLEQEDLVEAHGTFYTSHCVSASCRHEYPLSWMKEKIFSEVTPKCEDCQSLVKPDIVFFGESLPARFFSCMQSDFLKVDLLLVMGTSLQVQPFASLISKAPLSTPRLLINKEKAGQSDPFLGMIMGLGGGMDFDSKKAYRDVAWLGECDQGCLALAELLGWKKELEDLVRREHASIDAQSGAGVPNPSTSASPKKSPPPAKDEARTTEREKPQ
Sequence of human Sirtuin 3 (SIRT3), SIRT3 (gene 23410) (Q9NTG7 whole entry, looked up): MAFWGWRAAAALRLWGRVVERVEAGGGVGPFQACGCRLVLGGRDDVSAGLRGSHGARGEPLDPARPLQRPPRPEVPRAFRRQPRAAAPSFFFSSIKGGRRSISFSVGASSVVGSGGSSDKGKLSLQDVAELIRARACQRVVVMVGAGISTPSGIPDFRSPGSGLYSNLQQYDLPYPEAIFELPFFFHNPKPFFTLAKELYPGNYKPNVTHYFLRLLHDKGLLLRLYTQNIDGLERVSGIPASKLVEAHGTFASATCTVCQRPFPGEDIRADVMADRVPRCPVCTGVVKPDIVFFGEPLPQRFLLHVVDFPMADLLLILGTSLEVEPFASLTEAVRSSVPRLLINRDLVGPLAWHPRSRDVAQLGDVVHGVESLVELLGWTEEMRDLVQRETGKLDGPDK

`c1ccc(OP(Oc2ccccc2)Oc2ccccc2)cc1` was tested, and the outcome [1] was “inactive”.
In the case of `CC(C)(C)OOC(C)(C)C`, the outcome [1] is reported as “inactive” and the outcome [2] is reported as “inactive”.
With `CSC(C)(C)C=NO` the outcome [3] was “inactive” and the outcome [4] was “inactive”.
With `ClC1=C(Cl)C2(Cl)C3C(Cl)C(Cl)CC3C1(Cl)C2(Cl)Cl` (configuration not stated) the outcome [5] was “inactive”.
In the case of `O=[N+]([O-])c1ccccc1`, the outcome [5] is reported as “inactive”.
